Screen size: about 290,000 compounds; about 110 (0.038%) were called active. About 3% were inconclusive and are not listed. Calls follow the shape of the dose curve; as a rule, active = well fitted inhibition curve with a large enough effect in the polarisation, with a control signal flat (not every such curve was filed as active); inconclusive = small, poorly fitted or top-dose-only effect, or effect the other way, or a change in a side signal; inactive = no such curve, though single readings can be large or run the other way; the % refers to the polarisation. The full list was thinned out, with actives kept by preference.
Biological target: Histone-lysine N-methyltransferase 2A (Homo sapiens) (UniProt Q03164)
Assay: qHTS Fluorescence Polarization Assay for Inhibitors of MLL CXXC domain - DNA interaction
Conditions: MLL-CXXC / FITC-HOXA9 DNA fluorescence polarization; series mostly up to 115 µM
Excerpt: NIH Chemical Genomics Center [NCGC] NIH Molecular Libraries Probe Production centers Network [MLPCN] MLPCN Grant: DA027717-01A1 Assay Submitter (PI): John Bushweller NCGC Assay Overview: The MLL (Mixed Lineage Luekemia) gene is involved in chromosomal translocation that results in either acute lymphoid leukemia (ALL) or acute myeloid leukemia (AML). Chromasomal translocation of MLL gene is responsible for the fusion of N-terminal MLL to more than 60 different partner genes in frame. Many of the MLL partner genes contain transcription activation domains or function as transcriptional activators. Despite the heterogeneity of fusion partners, the N-terminus of MLL fusion proteins always consists of the N-terminal menin binding motif and the CXXC domain. The MLL-CXXC domain specifically recognizes unmethylated CpG sequences of the HOX-A gene. Disruption of the MLL-CXXC and HOX-A gene interaction leads to down regulation of HOX-A gene expression and may potentially reverse leukemogenesis. We have miniaturized and optimized an in-vitro assay to screen for inhibitors of the MLL-CXXC domain and HOX-A DNA interaction, which could have utility in MLL fusion leukemias.
The affinity purified MLL-CXXC domain, unlabeled HOX-A9 DNA strand, fluorescein (FLSN) labeled HOX-A9 DNA strand were kindly supplied by the laboratory of Dr. John Bushweller, University of Virginia. All reagents were stored in single use aliquots at -80C. Assay Reagents: Assay buffer: 50 mM TRIS-HCl pH 7.5, 50 mM NaCl, 1 mM DTT. Add 0.05% BSA prior to reaction setup. Assay Procedure: 1.Dispense 1 ul of a 7 uM MLL-CXXC solution prepared in assay buffer into column 1-48. 2.Transfer 23 nl of compounds and unlabeled HOX-A9 per well. 3.Incubate for 5 minutes at ambient. 4.Dispense 1ul of a 50 nM FLSN-HOX-A9 solution prepared in assay buffer into columns 1-48 5.Centrifuge for 30 seconds at 1000 RPM. 6.Incubate for 30 minutes at ambient. 7.Read using the Envision reader fluorescent polarization protocol.

Histone-lysine N-methyltransferase 2A (Homo sapiens), sequence (Q03164 whole entry, looked up, the tested form may be a part): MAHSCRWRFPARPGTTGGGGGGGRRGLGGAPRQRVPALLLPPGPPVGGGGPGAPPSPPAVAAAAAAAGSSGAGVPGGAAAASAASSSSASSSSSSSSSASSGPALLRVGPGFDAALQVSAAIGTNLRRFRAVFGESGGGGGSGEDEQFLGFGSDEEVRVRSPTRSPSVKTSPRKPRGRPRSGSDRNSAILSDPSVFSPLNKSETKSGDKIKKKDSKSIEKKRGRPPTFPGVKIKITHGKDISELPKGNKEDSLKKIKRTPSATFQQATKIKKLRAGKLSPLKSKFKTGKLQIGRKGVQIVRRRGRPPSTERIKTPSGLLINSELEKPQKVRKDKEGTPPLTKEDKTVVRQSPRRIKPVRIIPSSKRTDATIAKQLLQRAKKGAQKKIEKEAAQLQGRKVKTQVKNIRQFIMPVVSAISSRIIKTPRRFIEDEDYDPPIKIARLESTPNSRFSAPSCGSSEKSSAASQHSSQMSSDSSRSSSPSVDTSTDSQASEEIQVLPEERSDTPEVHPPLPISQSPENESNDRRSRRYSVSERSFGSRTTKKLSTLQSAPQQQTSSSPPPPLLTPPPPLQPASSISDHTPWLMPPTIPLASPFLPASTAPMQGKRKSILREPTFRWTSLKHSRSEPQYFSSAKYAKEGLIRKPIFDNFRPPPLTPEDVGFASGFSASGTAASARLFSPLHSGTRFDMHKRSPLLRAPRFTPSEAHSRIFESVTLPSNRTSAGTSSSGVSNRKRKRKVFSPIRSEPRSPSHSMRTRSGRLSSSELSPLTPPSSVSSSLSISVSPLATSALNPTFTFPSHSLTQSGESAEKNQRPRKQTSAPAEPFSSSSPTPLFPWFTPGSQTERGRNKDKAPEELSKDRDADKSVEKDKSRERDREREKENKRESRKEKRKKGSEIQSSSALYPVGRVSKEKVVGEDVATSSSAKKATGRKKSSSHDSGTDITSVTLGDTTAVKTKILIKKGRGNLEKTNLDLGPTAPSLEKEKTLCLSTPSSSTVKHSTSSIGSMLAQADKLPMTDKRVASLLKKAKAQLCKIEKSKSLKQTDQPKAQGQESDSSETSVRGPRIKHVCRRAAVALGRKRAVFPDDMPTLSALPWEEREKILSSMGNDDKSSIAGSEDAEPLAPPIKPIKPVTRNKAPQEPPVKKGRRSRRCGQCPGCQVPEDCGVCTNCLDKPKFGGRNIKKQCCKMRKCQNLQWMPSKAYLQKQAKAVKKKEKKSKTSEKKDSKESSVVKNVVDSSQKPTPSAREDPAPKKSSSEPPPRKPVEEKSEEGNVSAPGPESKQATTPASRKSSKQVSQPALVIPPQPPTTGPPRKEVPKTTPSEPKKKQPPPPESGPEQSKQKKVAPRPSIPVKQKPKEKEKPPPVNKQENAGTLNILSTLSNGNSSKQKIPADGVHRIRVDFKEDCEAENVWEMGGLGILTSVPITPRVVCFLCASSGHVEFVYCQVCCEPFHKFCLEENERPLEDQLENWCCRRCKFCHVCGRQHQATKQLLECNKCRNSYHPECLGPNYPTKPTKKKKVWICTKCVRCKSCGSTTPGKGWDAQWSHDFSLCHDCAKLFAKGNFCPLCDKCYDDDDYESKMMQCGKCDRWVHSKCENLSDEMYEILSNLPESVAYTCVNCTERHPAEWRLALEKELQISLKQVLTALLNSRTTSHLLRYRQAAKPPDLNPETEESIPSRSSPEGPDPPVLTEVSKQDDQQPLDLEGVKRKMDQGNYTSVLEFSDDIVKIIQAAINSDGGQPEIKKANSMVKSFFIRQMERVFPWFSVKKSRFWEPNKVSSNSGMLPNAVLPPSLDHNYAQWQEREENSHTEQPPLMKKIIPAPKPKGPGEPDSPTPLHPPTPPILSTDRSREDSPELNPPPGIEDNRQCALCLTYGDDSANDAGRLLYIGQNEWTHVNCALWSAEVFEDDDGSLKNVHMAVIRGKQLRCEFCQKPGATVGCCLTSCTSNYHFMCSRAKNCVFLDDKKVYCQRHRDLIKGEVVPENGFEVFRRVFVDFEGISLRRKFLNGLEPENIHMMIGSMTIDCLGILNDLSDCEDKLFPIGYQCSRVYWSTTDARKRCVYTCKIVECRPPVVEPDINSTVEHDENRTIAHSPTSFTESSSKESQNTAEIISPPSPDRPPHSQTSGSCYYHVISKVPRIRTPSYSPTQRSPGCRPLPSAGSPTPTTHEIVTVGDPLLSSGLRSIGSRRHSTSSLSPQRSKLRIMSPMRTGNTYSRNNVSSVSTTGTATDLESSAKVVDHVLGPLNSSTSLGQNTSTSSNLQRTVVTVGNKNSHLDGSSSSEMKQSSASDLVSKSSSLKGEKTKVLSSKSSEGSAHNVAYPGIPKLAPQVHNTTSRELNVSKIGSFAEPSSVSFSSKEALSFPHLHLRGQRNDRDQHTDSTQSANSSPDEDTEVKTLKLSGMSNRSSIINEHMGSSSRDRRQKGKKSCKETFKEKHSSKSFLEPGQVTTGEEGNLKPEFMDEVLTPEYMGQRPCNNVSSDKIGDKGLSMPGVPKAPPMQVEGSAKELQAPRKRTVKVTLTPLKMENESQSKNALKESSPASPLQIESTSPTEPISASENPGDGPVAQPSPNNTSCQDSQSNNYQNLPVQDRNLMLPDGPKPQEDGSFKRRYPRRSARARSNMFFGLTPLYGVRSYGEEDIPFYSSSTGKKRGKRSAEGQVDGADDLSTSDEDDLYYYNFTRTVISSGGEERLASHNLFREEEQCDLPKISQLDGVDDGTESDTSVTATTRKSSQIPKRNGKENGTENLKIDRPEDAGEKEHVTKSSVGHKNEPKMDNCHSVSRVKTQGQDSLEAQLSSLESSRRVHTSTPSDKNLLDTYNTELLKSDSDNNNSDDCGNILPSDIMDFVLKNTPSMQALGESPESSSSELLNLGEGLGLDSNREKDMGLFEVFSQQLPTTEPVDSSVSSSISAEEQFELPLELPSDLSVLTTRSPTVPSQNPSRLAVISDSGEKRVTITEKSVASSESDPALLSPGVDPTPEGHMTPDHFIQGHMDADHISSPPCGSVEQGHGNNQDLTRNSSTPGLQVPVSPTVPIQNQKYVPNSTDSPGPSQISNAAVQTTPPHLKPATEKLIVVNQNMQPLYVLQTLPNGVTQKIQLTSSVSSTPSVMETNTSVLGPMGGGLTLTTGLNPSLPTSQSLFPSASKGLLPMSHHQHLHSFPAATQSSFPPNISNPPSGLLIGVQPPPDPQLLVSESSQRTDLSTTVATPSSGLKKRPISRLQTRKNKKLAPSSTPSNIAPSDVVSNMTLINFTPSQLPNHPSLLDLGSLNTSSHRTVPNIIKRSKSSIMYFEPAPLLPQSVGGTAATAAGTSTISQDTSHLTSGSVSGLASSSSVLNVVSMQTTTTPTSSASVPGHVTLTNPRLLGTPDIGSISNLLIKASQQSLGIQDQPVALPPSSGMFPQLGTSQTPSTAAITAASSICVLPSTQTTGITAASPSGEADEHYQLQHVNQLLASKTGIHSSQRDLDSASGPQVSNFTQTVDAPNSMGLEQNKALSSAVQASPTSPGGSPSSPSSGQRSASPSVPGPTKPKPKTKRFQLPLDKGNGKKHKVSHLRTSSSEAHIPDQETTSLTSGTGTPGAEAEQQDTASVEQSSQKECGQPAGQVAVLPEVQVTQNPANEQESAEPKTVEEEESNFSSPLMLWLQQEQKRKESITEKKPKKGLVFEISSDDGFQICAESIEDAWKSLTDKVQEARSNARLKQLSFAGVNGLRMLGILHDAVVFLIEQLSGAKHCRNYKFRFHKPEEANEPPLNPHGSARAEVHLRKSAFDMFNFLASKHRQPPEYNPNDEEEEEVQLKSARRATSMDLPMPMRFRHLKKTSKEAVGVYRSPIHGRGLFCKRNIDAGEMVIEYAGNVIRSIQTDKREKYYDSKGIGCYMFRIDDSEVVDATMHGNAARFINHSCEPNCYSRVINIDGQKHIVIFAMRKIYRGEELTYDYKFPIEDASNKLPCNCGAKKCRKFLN

Potency, inactive:
O=C(c1ccccc1)N1CCN(C(=O)c2cc3nc(-c4ccccc4)cc(C(F)(F)F)n3n2)CC1
CC(=O)c1ccc(NC(=O)Cn2c(=O)oc3ccccc32)cc1
CC(C)=CCN1CCN(Cc2cc3ccccc3[nH]2)CC1CCO (configuration not stated)
NC(=O)Cn1cc(/C=N\NS(=O)(=O)c2ccccc2)c2ccccc21
Cc1cc(C)cc(N(CCC#N)C(=O)CN2C(=O)NC3(CCCC3)C2=O)c1
Cc1ccc(OCC(=O)Nc2ccc(C(=O)O)cc2NC(=O)COc2ccc(C)c(C)c2)cc1C
Cc1ccc(NC(=O)CSc2nn3c(=O)c(C)nnc3s2)cc1Cl
Cc1ccc(NS(=O)(=O)c2ccc(-c3coc(C)n3)cc2)c(C)c1
C/C(=N\NC(=O)c1ccoc1C)c1ccccc1O
C=C1C(=CC=C2CCC[C@@]3(C)[C@@H]2CC[C@H]3[C@H](C)CCCC(C)C)C[C@@H](O)C[C@@H]1O
O=C(NCCCN1CCOCC1)C1CCCN(S(=O)(=O)N2CCCCC2)C1 (configuration not stated)
COc1ccc(C(=O)Nc2ccc(C(=O)NCC3CCCO3)cc2)c(OC)c1OC (configuration not stated)
O=C(NC(=S)Nc1ccc(Cl)c(C(=O)O)c1)c1cncc(Br)c1
C[C@H](C(=O)CC(=O)OC(C)(C)C)[C@H](O)c1ccc(C(F)(F)F)cc1
O=CN1CCN(C(=O)c2ccc(Br)o2)CC1
O=C(CCS(=O)(=O)c1ccccc1)NC1CCCC1
O=C(NCCc1ccccn1)c1nc(Cn2cc([N+](=O)[O-])cn2)no1
CCOc1ccccc1NC(=O)C1CCCN(S(=O)(=O)c2ccccc2)C1 (configuration not stated)
Cc1cc(C)c(C(=O)CSc2nc(C)cc(=O)[nH]2)c(C)c1
CCN(CC)CCCNC(=S)N(CCO)Cc1cc2cc3c(cc2[nH]c1=O)OCO3
COc1cc(C)c(C)cc1S(=O)(=O)N1CCCc2ccccc21
COc1ccc(-c2cc(=O)oc3cc(OCC(=O)N(C)C4CCS(=O)(=O)C4)ccc23)cc1 (configuration not stated)
O=C(Nc1nnc(S(=O)(=O)N2CCCCCC2)s1)c1cccc(Br)c1
Cc1cccc(NS(=O)(=O)c2ccc([N+](=O)[O-])cc2)n1
Cc1cc(C)cc(OCC(=O)Nc2cc(NC(=O)COc3cc(C)cc(C)c3)cc(C(=O)O)c2)c1
CCOC(CNC(=O)C(=O)NCC(c1ccco1)N1CCN(c2ccc(OC)cc2)CC1)OCC (configuration not stated)
Cc1ccc(NC(=O)NC(=O)c2ccccc2)cc1F
O=C(COc1ccc(Cl)cc1Cl)N/N=C/c1ccccn1
COc1ccc(C(=O)NC(C)CCc2ccccc2)c(OC)c1 (configuration not stated)
COc1ccc2c(c1OC)C(=O)N(c1ccc(O)cc1)C2
O=C(NCCCNC(=O)c1ccccc1Cl)c1cnccn1
COc1ccc(S(=O)(=O)Nc2c(C)n(C)n(-c3ccccc3)c2=O)cc1
COc1cccc(OCC(O)CNC(=O)c2oc3c(C)c(C)ccc3c2C)c1 (configuration not stated)
COc1cccc(CN(C)CC2CCCN(CCc3ccc(Cl)cc3)C2)c1OC (configuration not stated)
COc1ccc(NC(=S)N2CCC(NC(=O)c3cccc(F)c3)CC2)cc1
CCc1ccc(C(=O)NN=C2CCCCCC2)s1
Cc1ccc(C(C(=O)NCC2CCCO2)N(C(=O)c2snc(C(N)=O)c2N)c2ccc(C(C)C)cc2)o1 (configuration not stated)
Cc1ccc(NS(=O)(=O)c2c(C)[nH]c(C)c2C(=O)N2CCCCC2)c(C)c1
COc1ccc(-c2cc(=O)oc3cc(OC(C)C(=O)Nc4ccc(CN5CCOCC5)cc4)ccc23)cc1 (configuration not stated)
CCCc1nnc(NC(=O)CCC(=O)N2CCN(S(=O)(=O)c3ccc(OC)cc3)CC2)s1
O=C(NCc1ccccc1)C(c1ccccc1)N(C(=O)c1csnn1)c1ccc(F)cc1 (configuration not stated)
Cc1cccc(C)c1NC(=O)CS(=O)CC(=O)N1CCN(c2ccccc2)CC1 (configuration not stated)
COc1ccc(C(=O)CCC(=O)Nc2cccnc2)c(OC)c1
CCCc1cc(C(=O)N2CCCC(CO)(CCCc3ccccc3)C2)n(C)n1 (configuration not stated)
Cc1c(CN2CCC(n3nccc3NC(=O)CCc3ccccc3)CC2)cnn1C
O=C(c1cc2ccccc2o1)N1CCN(c2cccc(C(F)(F)F)c2)CC1
O=C(CCn1nnc2ccccc21)OCC(=O)c1ccc([N+](=O)[O-])cc1
COc1ccc(N(C(=O)CNC(=O)c2ccco2)C(C(=O)NCC2CCCO2)c2ccccc2)cc1Cl (configuration not stated)
CCOC(=O)c1c(C)[nH]c(C(=O)NCCN2CCOCC2)c1C
COc1cccc(N(CC(=O)NC2CCCC2)C(=O)Cn2nnc(-c3ccc(C)o3)n2)c1
CN1C(=O)CN2CCc3ccccc3C2c2cc(Cl)ccc21 (configuration not stated)
CCOc1ccc(S(=O)(=O)N2CCCC(C(=O)N3CCC(C(N)=O)CC3)C2)cc1Cl (configuration not stated)
CC(=O)NC1CCN(CC(=O)Nc2nccs2)CC1
CC(C)(C)c1ccc(C(=O)N2CCN(CCNC(=O)C(=O)Nc3ccc(F)cc3)CC2)cc1
S=C(Nc1ccc(Cl)cc1Cl)N1CCCC1
Cc1ccc(-c2csc(N3CCN(c4cc5c(cc4Cl)nc(-c4ccncc4)n5CCOCCO)CC3)n2)cc1
COc1ccc(NS(=O)(=O)c2cc(C(=O)Nc3ccccc3C(=O)O)ccc2C)cc1
[2H]C(CCOS(N)(=O)=O)c1ccccc1 (configuration not stated)
O=c1[nH]cnc(O)c1C(c1ccc(F)cc1)c1c(O)nc[nH]c1=O
CCCCC(=O)Nc1c2c(nn1-c1ccc([N+](=O)[O-])cc1)CS(=O)(=O)C2
Cc1cc(C)c2c(Cn3ccnc3)cc(=O)oc2c1
OCC(CO)NC1C[C@](O)(CO)[C@@H](O)[C@H](O)[C@H]1O (some centres not stated)

Source: PubChem BioAssay AID2662 (National Center for Advancing Translational Sciences (NCATS), 2010)
